Source: PubChem (National Center for Advancing Translational Sciences (NCATS))
Shown are actives, neighbours in structure and some others; about 21% of the full set was active somewhere.
ClpP mod: qHTS Assay for Activators of ClpP. purified B. subtilis ClpP, FRET peptide cleavage, 20 min. Potency, µM (top dose mostly 57.5 µM), for the others: at the highest dose activity change, negative = active. AID 651965, 2013. hit rate 1.9% among 340,000; active = well fitted falling curve with a large enough effect; inconclusive = small, poorly fitted or top-dose-only effect; inactive = no such curve, though single readings can be large or run the other way; also: potency is read from the fitted curve at half-maximal effect; the source files actives as falling curves though it sought activators and does not explain the sign; nearly all actives have a fitted effect of over 65% in size
Target sequence (P80244 whole entry, looked up): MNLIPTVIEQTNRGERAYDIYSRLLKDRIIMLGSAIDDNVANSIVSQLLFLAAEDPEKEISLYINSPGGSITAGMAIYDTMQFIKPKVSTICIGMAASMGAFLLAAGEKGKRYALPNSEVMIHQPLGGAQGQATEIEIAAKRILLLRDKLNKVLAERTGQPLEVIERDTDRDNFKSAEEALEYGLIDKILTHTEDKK
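FRET quenching reversal measured ClpP activation: 10 microg/mL B. subtilis ClpP at pH 8 with the FRET-FV decapeptide, read at 430 nm after 320 nm excitation. The 20-min minus 0-min signal was scaled between DMSO/no-enzyme wells and ADEP (5.8 microM final).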
D3 ag: activates the human D3 dopamine receptor; P35462; D3R DiscoveRx beta-arrestin cells, luminescence, 90 min; hit rate 0.58% among 410,000; max activation, %; in the data active = max activation above about 30%; also: 0% is about no effect
Target sequence (P35462 whole entry, looked up): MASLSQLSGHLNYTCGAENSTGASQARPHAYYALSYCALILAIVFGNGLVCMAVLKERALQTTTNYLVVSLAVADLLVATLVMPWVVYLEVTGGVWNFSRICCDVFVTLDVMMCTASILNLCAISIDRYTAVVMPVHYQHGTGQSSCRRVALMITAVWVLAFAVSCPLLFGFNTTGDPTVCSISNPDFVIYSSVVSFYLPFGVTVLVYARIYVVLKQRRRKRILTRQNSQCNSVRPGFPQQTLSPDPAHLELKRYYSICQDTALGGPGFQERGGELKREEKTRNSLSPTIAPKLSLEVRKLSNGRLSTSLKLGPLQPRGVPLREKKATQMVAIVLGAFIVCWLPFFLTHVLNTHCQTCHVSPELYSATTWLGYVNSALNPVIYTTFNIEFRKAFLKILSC
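Cells at 1500/well, incubated overnight, then treated with pinned compounds (dopamine as control) for 90 min at 37 degrees C. DiscoveRx reagent added for 30 - 60 minutes at room temperature; luminescence read.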
TDP1 cell noCPT: qHTS for Inhibitors of human tyrosyl-DNA phosphodiesterase 1 (TDP1): qHTS in cells in absence of CPT | AID 686978, 2013 | Potency, µM (titrated, usually from 46.2 µM), for inactives: top-dose activity change, negative = growth inhibition, actives largely listed as inhibitors | DT40 Tdp1-/- hTDP1 cells, no CPT, ATP luminescence, 48 h | hit rate 15% among 420,000; also: potency is read from the fitted curve at half-maximal effect; % is scaled to controls: 0 for no effect and ±100 for the full control effect; nearly all actives have a fitted effect of over 55% in size
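Compound effects on proliferation are scored in DT40 Tdp1-/-;hTDP1 cells in the absence of CPT. ATP levels (CellTiter-Glo luminescence) are recorded after a ≥48 hr, 37 °C incubation.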
DRD3 antagonist: blocks the human D3 dopamine receptor. P35462. D3R cells, DiscoveRx beta-arrestin luminescence, antagonist mode; hits give low values. max response, negative = inhibition, %. hit rate 2.5% among 360,000; in the data active = max response below about -50%; inconclusive = no clear call, values can overlap the other calls; also: % is scaled to controls: 0 for no effect and ±100 for the full control effect
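Cells expressing the human receptor were seeded at 1500 cells/well, incubated overnight at 37 degrees C in 5% CO2, then exposed to library compounds with dopamine controls for 90 minutes at 37 degrees C before luminescent detection.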
DT40 TDP1 CPT: DT40-hTDP1 cell growth loss with CPT; chicken DT40 Tdp1-/-;hTDP1 cells + 20 nM CPT, ATP luminescence, 48 h; hit rate 12% among 420,000; Potency, µM (doses to about 46.2 µM), without a hit: at the highest dose activity change, negative = growth inhibition, actives largely listed as inhibitors; AID 686979; also: potency is read from the fitted curve at half-maximal effect; % is scaled to controls: 0 for no effect and ±100 for the full control effect; nearly all actives have a fitted effect of over 55% in size
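Cell growth measured by CellTiter-Glo luminescence after a minimum 48 h, 37 C compound exposure with 20 nM CPT in Tdp1-knockout DT40 cells stably expressing hTDP1, seeded 400/well; qHTS titration format.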
IL1B secr inh: blocks inflammasome-driven IL-1 beta release. activity change, % at 57.5 µM. THP-1 LPS/ATP IL-1B secretion, AlphaLISA, 16 h; hits give low values. AID 743279. hit rate 4.7% among 360,000; in the data active = activity change below about -50%; inconclusive = mostly about -30% to -49%; also: % is scaled to controls: 0 for no effect and ±100 for the full control effect
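THP-1 cells pretreated 1 hr with compounds (up to 57.5 uM final), then stimulated with LPS (250 ng/mL final) plus ATP (1.25 mM final); secreted IL-1B measured by AlphaLISA after 16 hr, decreased signal indicating inhibition.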
Starred values were filed as active, the others as inactive; u = inconclusive; x = no result shown. Unless noted, calls follow the shape of the dose curve; as a rule, active = well fitted inhibition curve with a large enough effect; inconclusive = small, poorly fitted or top-dose-only effect; inactive = flat fitted curve, though single readings scatter.

SMILES	ClpP mod	D3 ag	TDP1 cell noCPT	DRD3 antagonist	DT40 TDP1 CPT	IL1B secr inh
N#Cc1ccc(CN2CC3(CCN(C(=O)c4cc(C(F)(F)F)cc(C(F)(F)F)c4)CC3)C2)cc1	x	x	10µM*	x	21µM*	x
COc1ccc(/C=C/C(=O)Nc2nc(C)cc(C)n2)cc1OC	35µM*	2	u	1	u	19
Cc1cc(C(=O)N/N=C/c2ccc(OC(=O)c3ccccc3Br)cc2)n[nH]1	-1%	6	u	0	u	-9
Cc1ccc2nc(-c3ccc(NC(=O)CCS(=O)(=O)c4ccccc4)cc3)sc2c1	x	12	26µM*	36	u	-23
CCOC(=O)/C(=C\c1cn(C)c2ccccc12)[N+](=O)[O-]	1%	2	u	26	u	-85*
CCCCNC(=O)CCC(=O)Nc1ccc2nc(N3CCN(C)CC3)cc(C)c2c1	4%	5	-2%	4	-2%	22
COc1ccc(OCC(=O)Nc2ccccc2N2CCN(C)CC2)cc1	x	-2	-22%	-7	-12%	-19
CCOC(=O)C1CCCN(C(=O)/C=C/c2cccc([N+](=O)[O-])c2)C1 (configuration not stated)	25µM*	2	u	-8	-21%	-1
O=C(NC12CC3CC(CC(C3)C1)C2)c1cccc([N+](=O)[O-])c1	-2%	1	-9%	4	-24%	-12
NC1=NC(c2ccccc2)CC(=O)N1 (configuration not stated)	x	4	-17%	19	-16%	-2
O=C(c1cc(C(F)(F)F)cc(C(F)(F)F)c1)N1CCC[C@@]2(CCN(Cc3nccs3)C2)C1	x	x	-29%	x	14%	x
COc1ccc(C2(C)C(C#N)C(=O)NC(=O)C2C#N)cc1 (configuration not stated)	3%	2	2.3µM*	4	-58%	24
Cc1ccc(S(=O)(=O)N2CCC(C(=O)NCC(C)(C)N3CCOCC3)CC2)c(C)c1	2%	-2	-7%	12	-3%	-8
COc1cc(/C=C2/CCc3ccccc3C2=O)cc(OC)c1OC	-3%	11	15µM*	16	u	-99*
C=CC[C@@H](CC(=O)N(CCO)Cc1ccccc1)C(=O)N[C@@H](COC(=O)[C@@H](CC=C)CC(=O)OC(C)(C)C)Cc1c[nH]c2ccccc12	-5%	0	21µM*	17	26µM*	-62*
S=c1[nH]cnc2scc(-c3ccccc3)c12	-1%	-5	23µM*	-16	u	13
c1ccc(C2NCCNC2c2ccccc2)cc1 (configuration not stated)	-3%	-1	-4%	-7	-11%	-9
COc1cccc2c1Oc1nc(-c3ccccc3)nc(SCC(=O)N3CCCCC3)c1C2	-3%	-1	u	x	u	x
Cn1c(CC(=O)NC(C)(C)CO)c(Sc2ccccc2)c2ccccc21	2%	2	16µM*	15	15µM*	0
CSc1nnc(C(C)(C)C)c(=O)n1/N=C/c1ccc(Cl)cc1	x	-12	u	-11	-4%	x
CC(=O)Nc1ccc(C=NNc2ccc([N+](=O)[O-])cn2)cc1	x	-1	-25%	-13	23µM*	9
N#Cc1cccc(NC(=O)CCNS(=O)(=O)c2ccc3c(c2)CCN3C(=O)C2CC2)c1	-4%	-11	u	x	u	x
O=C(Nc1cccc(F)c1)C1CCCN(S(=O)(=O)c2cccc3cccnc23)C1 (configuration not stated)	-1%	0	23µM*	14	18µM*	-28
Clc1cccc(-n2ncc3c(NC4CCCCCC4)ncnc32)c1	u	-12	u	x	21µM*	x
O=C(NCc1ccccc1Cl)c1ccccc1CCc1ccccc1	0%	1	16µM*	2	u	-15
SMILES	ClpP mod	D3 ag	TDP1 cell noCPT	DRD3 antagonist	DT40 TDP1 CPT	IL1B secr inh
CCOc1ccc2nc(NC(=O)c3ccccc3)sc2c1	76%	4	23µM*	x	13µM*	x
CC(C)c1ccc(CC(=O)N2CCC2(C)C(=O)NCc2cccc3ccccc23)cc1 (configuration not stated)	-1%	4	u	4	u	-19
CCOCCc1nnc(NC(=O)C2CCN(C(=O)c3ccco3)CC2)s1	x	-3	6%	4	-1%	8
COc1ccc(C(=O)NC(C(=O)N2CCN(C/C=C/c3ccccc3)CC2)C(C)C)cc1 (configuration not stated)	0%	0	u	-14	18µM*	-25
Cc1csc2nc(O)c(C(=O)NC3CCCCC3)c(=O)n12	-1%	3	u	-21	u	14
COc1ccc(Nc2nnc(-c3ccc(C)c(S(=O)(=O)N4CCOCC4)c3)c3ccccc23)cc1	-4%	-10	7.3µM*	x	15µM*	x
COc1ccc(CCNC(=O)C(C)n2nc(C)c3sc4ccccc4c3c2=O)cc1OC (configuration not stated)	-13%	-13	18µM*	x	15µM*	x
CC1C/C(=N\Nc2ccc(S(N)(=O)=O)cc2[N+](=O)[O-])CC(C)(C)C1 (configuration not stated)	1%	6	u	-11	u	-79*
O=C1NC2=C(C(=O)CCC2)C(c2cccc([N+](=O)[O-])c2)N1 (configuration not stated)	-6%	-2	1%	-26	9%	-9
CCCCN(Cc1ccccc1)S(=O)(=O)c1ccc2c(c1)CCN2C(=O)C1CCC1	0%	5	-21%	x	-28%	x
O=C(NCCN1C(=O)S/C(=C\c2ccccc2Cl)C1=O)C1=COCCO1	-3%	4	6.5µM*	11	7.3µM*	-2
CN(Cc1ccccc1)C(=O)c1ccc(NC(=O)Cc2ccc(NC(=O)C3CCCN(C(=O)CCc4ccccc4)C3)cc2)cc1 (configuration not stated)	-1%	-20	15µM*	5	10µM*	27
CCN(CCCNC(=O)C1CCN(S(=O)(=O)N2CCOCC2)CC1)c1cccc(C)c1	-3%	-5	16µM*	37	u	-13
O=C1C(=O)C(c2cc(O)c(O)c(O)c2)Oc2cc(O)cc(O)c21 (configuration not stated)	-1%	x	u	x	u	x
Cc1ccc(S(=O)(=O)Nc2c(C)n(C)n(-c3ccccc3)c2=O)cc1C(=O)OCC(=O)N1CCCC(C)C1 (configuration not stated)	x	-3	3%	3	8%	19
COc1ccc2oc(C(=O)CCC(=O)O)c(N)c2c1	4%	-2	30%	-6	-22%	9
COc1ccc(C2=NOC(C)(c3nnc(-c4ccc(F)cc4)o3)C2)cc1 (configuration not stated)	-3%	-2	-25%	-15	0%	-4
CS(=O)(=O)Nc1cccc(-c2nccc(NCc3cccs3)n2)c1	x	x	-18%	x	-25%	x
COc1ccc(/C=C2\OC(=O)c3c(OC)cccc32)cc1OC	u	8	u	25	-28%	u
